“And” between values parts separate entries of the source, which are not always exact repeats. Equal values may be shown once. The whole screen tested about 5,500 compounds, of which about 2,000 (36%) were called active. Not shown: some 18% with an inconclusive outcome. Cut-off read from the data, not from the text of the source: active = normalized growth mostly below about 0.91 (no sharp cut-off); inconclusive = no clear call, values can overlap the other calls; inactive = mostly above about 0.92. The list shows a part of the results.
Assay: chemical genetic growth profiling, strain panel (AID 1159580);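 note: tested at 20 µM; growth read once vehicle control cultures reached saturation at 30 °C; 1 = growth at the plate median or of vehicle wells; lower values mean less growth of the strain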
Settings: S. cerevisiae deletion strains, growth OD

Measured: normalized growth

Cc1cccc(C)c1NC(=O)C1CCCCN1C (configuration not stated)
inactive: locus YAL013W, strain DEP1, stronger effect = lower value 1.02 | locus YAL021C, strain ccr4, stronger effect = lower value 1.02 | locus YAL026C, strain drs2, stronger effect = lower value 0.993 | locus YAL030W, strain snc1, stronger effect = lower value 0.985 | locus YBL061C, strain skt5, stronger effect = lower value 0.979 | locus YBR009C, strain hhf1, stronger effect = lower value 0.989 | locus YBR021W, strain FUR4, stronger effect = lower value 1 | locus YBR023C, strain chs3, stronger effect = lower value 0.991 | locus YBR171W, strain sec66, stronger effect = lower value 0.977 | locus YBR229C, strain ROT2, stronger effect = lower value 1.01 | locus YBR231C, strain swc5, stronger effect = lower value 0.993 | locus YBR279W, strain paf1, stronger effect = lower value 0.991 | locus YCL011C, strain gbp2, stronger effect = lower value 0.988 | locus YCL016C, strain dcc1, stronger effect = lower value 0.995 | locus YCL029C, strain bik1, stronger effect = lower value 1.02 | locus YCL061C, strain MRC1, stronger effect = lower value 0.975 | locus YCL069W, strain vba3, stronger effect = lower value 0.983 | locus YCR088W, strain abp1, stronger effect = lower value 0.992 | locus YDL005C, strain med2, stronger effect = lower value 0.982 | locus YDL035C, strain GPR1, stronger effect = lower value 1.01 | locus YDL040C, strain nat1, stronger effect = lower value 0.986 | locus YDL074C, strain BRE1, stronger effect = lower value 1 | locus YDL101C, strain DUN1, stronger effect = lower value 1.01 | locus YDL134C, strain PPH21, stronger effect = lower value 0.99 | locus YDL185W, strain tfp1, stronger effect = lower value 1.01 | locus YDL192W, strain arf1, stronger effect = lower value 1.01 | locus YDR001C, strain nth1, stronger effect = lower value 0.985 | locus YDR069C, strain doa4, stronger effect = lower value 1 | locus YDR101C, strain arx1, stronger effect = lower value 1 | locus YDR137W, strain rgp1, stronger effect = lower value 0.984 | locus YDR150W, strain NUM1, stronger effect = lower value 1 | locus YDR159W, strain sac3, stronger effect = lower value 0.983 | locus YDR162C, strain NBP2, stronger effect = lower value 0.994 | locus YDR195W, strain ref2 0.986 | locus YDR297W, strain sur2, stronger effect = lower value 0.992 | locus YDR318W, strain mcm21, stronger effect = lower value 1.01 | locus YDR334W, strain swr1, stronger effect = lower value 0.982 | locus YDR335W, strain msn5, stronger effect = lower value 0.989 | locus YDR388W, stronger effect = lower value 1.01 | locus YDR392W, strain spt3, stronger effect = lower value 0.996 | locus YDR502C, strain sam2, stronger effect = lower value 1.01 | locus YEL003W, strain gim4, stronger effect = lower value 0.986 | locus YEL037C, strain rad23, stronger effect = lower value 0.996 | locus YEL061C, strain CIN8 (second series), stronger effect = lower value 0.992 | locus YEL061C, strain CIN8, stronger effect = lower value 1 | locus YER015W, strain faa2, stronger effect = lower value 0.988 | locus YER016W, strain bim1, stronger effect = lower value 0.983 | locus YER110C, stronger effect = lower value 1.02 | locus YER111C, strain swi4, stronger effect = lower value 0.994 | locus YER155C, strain BEM2 (second series), stronger effect = lower value 0.982 | locus YER155C, strain BEM2, stronger effect = lower value 0.99 | locus YER167W, strain BCK2, stronger effect = lower value 1 | locus YFR010W, strain ubp6, stronger effect = lower value 0.984 | locus YGL078C, strain dbp3, stronger effect = lower value 1.01 | locus YGL086W, strain mad1, stronger effect = lower value 1 | locus YGL167C, strain pmr1, stronger effect = lower value 0.995 | locus YGL173C, strain kem1, stronger effect = lower value 0.988 | locus YGL227W, strain vid30, stronger effect = lower value 0.98 | locus YGL240W, strain doc1, stronger effect = lower value 0.981 | locus YGL248W, strain PDE1, stronger effect = lower value 1 | locus YGL253W, strain hxk2, stronger effect = lower value 0.982 | locus YGR078C, strain PAC10, stronger effect = lower value 0.996 | locus YGR135W, strain pre9, stronger effect = lower value 1 | locus YGR229C, strain SMI1, stronger effect = lower value 1 | locus YGR252W, strain gcn5, stronger effect = lower value 0.963 | locus YHR013C, strain ard1, stronger effect = lower value 0.96 | locus YHR027C, strain rpn1, stronger effect = lower value 0.986 | locus YHR030C, strain SLT2, stronger effect = lower value 1 and 1.01 | locus YHR079C, strain IRE1 (second series), stronger effect = lower value 1.01 | locus YHR079C, strain IRE1, stronger effect = lower value 1.03 | locus YHR094C, strain hxt1, stronger effect = lower value 1.01 | locus YHR129C, strain ARP1, stronger effect = lower value 1.01 | locus YHR142W, strain chs7, stronger effect = lower value 0.987 | locus YHR200W, strain rpn10, stronger effect = lower value 1 | locus YIL066C, strain RNR3, stronger effect = lower value 0.999 | locus YIL073C, strain SPO22, stronger effect = lower value 1.01 | locus YIL125W, strain kgd1, stronger effect = lower value 1.01 | locus YIR030C, strain dcg1, stronger effect = lower value 1.01 | locus YJL092W, strain hpr5, stronger effect = lower value 0.986 | locus YJL095W, strain BCK1 (second series), stronger effect = lower value 0.989 | locus YJL095W, strain BCK1, stronger effect = lower value 1.02 and 0.998 | locus YJL115W, strain asf1, stronger effect = lower value 0.996 | locus YJL129C, strain trk1, stronger effect = lower value 1.01 | locus YJL134W, strain LCB3, stronger effect = lower value 1.01 | locus YJL154C, strain vps35, stronger effect = lower value 0.994 | locus YJL164C, strain tpk1, stronger effect = lower value 0.987 | locus YJL166W, strain qcr8, stronger effect = lower value 0.993 | locus YJL168C, strain set2, stronger effect = lower value 1.01 | locus YJL187C, strain SWE1 (second series), stronger effect = lower value 1.01 | locus YJL187C, strain SWE1, stronger effect = lower value 0.985 | locus YJR043C, strain POL32, stronger effect = lower value 1.02 | locus YJR066W, strain TOR1, stronger effect = lower value 0.986

From PubChem BioAssay AID1159580 (chemical genetic matrix, 2015)
